Rows were chosen to be rich in hits. Some 7.9% of all compounds tested hit in one or more screens of this group.
M1 antagonist: antagonists of rat M1 muscarinic receptor; CHO-M1 cells, Fluo-4 calcium, ACh EC80 antagonist mode; stronger effect = lower value; B-score at 10 µM; 3.4% of 64,000 active; AID 628;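 active = calcium fluorescence response, raw or row-and-column corrected B-score, differing from the plate sample mean either way at a set confidence level, mostly lower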
Her2 expr inh: lowers expression of human Her2 kinase | AID 645 | 0.69% of 65,000 active | SKBR-3 HER2 protein level, AlphaScreen, 18-24 h; stronger effect = lower value | HER2 level % of control, % at 10 µM | P04626;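 active = HER2 level under 5% of the carrier-only control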;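 also: 100% = DMSO carrier and 0% = 500 nM PU-H71 HSP90 inhibitor; lower value means stronger loss of Her2 protein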
Target sequence (P04626 whole entry, looked up): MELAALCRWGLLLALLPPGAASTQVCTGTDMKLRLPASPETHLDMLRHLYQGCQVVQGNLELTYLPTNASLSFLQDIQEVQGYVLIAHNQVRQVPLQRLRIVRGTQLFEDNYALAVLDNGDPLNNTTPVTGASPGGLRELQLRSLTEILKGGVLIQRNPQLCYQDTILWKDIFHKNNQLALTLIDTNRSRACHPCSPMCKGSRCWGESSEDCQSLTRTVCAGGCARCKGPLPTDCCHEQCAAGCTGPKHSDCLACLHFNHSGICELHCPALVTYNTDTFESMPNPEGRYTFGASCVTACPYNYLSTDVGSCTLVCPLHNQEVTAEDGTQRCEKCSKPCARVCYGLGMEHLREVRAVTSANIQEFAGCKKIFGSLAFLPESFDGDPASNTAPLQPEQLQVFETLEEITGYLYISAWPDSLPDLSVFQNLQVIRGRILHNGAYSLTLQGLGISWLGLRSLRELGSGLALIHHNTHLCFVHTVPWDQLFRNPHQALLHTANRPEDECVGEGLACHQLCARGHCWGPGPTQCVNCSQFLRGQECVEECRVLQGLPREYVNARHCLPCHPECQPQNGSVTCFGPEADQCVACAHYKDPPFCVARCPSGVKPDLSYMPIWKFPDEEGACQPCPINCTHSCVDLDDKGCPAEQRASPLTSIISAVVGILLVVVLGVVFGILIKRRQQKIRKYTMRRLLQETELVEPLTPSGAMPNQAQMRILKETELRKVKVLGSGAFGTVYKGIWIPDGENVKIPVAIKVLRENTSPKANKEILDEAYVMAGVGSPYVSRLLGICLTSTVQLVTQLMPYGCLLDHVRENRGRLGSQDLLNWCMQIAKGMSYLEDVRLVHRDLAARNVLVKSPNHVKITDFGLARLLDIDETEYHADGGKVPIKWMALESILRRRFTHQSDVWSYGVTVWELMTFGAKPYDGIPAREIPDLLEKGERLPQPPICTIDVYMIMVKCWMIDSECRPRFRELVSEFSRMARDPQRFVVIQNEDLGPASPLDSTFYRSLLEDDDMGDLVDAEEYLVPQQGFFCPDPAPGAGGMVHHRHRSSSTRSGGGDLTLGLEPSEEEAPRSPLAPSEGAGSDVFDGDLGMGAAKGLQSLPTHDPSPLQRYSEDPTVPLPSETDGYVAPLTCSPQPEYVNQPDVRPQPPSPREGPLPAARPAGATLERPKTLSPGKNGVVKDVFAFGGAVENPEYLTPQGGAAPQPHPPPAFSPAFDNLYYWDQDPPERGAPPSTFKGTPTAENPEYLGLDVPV
PLAP act: activators of human placental alkaline phosphatase; purified PLAP enzyme, luminescent substrate read-out; stronger effect = higher value; activation fold at 20 µM; 1.2% of 96,000 active; AID 696; in the data active = activation fold above about 2
Cav32 inh: human Cav3.2 channel inhibition, primary screen; 4% of 100,000 active; O95180; Cav3.2-expressing cells, Fluo-4 calcium fluorescence FDSS; stronger effect = lower value; B-score at 10 µM; AID 449739;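 active = single-dose well whose peak fluorescence ratio is a statistical outlier from its plate by either plate-standardised score or position-corrected B-score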
M1 agonist: M1 muscarinic receptor agonism; CHO-M1 cells, Fluo-4 calcium fluorescence, agonist mode; stronger effect = higher value; B-score at 10 µM; 3% of 64,000 active; AID 626;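 active = fluorescence rise, raw or as B-score row- and column-corrected plate score, outside the 99.7% band of its plate's samples, either direction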
* marks the source's active call; other numbers are inactive results; / = no result given.

SMILES	M1 antagonist	Her2 expr inh	PLAP act	Cav32 inh	M1 agonist
Cc1ccc(Cn2c(=O)c3c(nc4n3CCCN4Cc3ccccc3)n(C)c2=O)cc1	0.831	42.3	1.1	-2.14	0.387
COC(=O)Cc1c[nH]c2cccc(OCC(O)CN(Cc3ccc([N+](=O)[O-])cc3)C(C)(C)C)c12 (centres undefined)	/	/	1.3	-6.37*	/
O=C(c1ccco1)N(Cc1ccc([N+](=O)[O-])cc1)c1ccc(Br)cc1	/	/	0.9	-6.62*	/
COC(=O)c1[nH]c2ccccc2c1NC(=O)CN1CCCCCC1	-0.547	102.5	1.5	-1.37	-0.615
Cn1c(=O)c2c(nc(NCc3ccc4c(c3)OCO4)n2Cc2ccc(F)cc2)n(C)c1=O	-0.195	64.8	0.9	-4.31*	-0.631
Cc1csc(SCc2nnc(-c3ccccc3Br)o2)n1	-0.27	156.1	1	-0.561	-0.0548
CCC1=NC(c2ccccc2Cl)N(O)C1(C)C (centres undefined)	-0.311	86.9	0.9	0.304	0.398
COc1ccc(NC(=O)NCCCN2CCc3ccccc3C2)cc1	-1.4	98.4	1.6	0.675	0.131
CC1CCN(CCc2nc3cc(NC(=O)NC4CCCCC4)ccc3n2C)CC1	/	/	2*	0.425	/
Cn1c(=O)n(Cc2ccc(Cl)cc2)c(=O)c2c1nc1n2CCN1Cc1ccco1	-1.05	67.5	1.1	-1.16	-2.31*
COc1ccc(C(=O)NNC(=S)NC2CCCCC2)cc1OC	/	/	2.5*	0.59	/
COCc1[nH]nc2c1C(c1ccccc1OC)C(C#N)=C(N)O2 (centres undefined)	0.451	83.5	1	0.711	-0.767
COC(=O)c1cccc(NC(=O)CSc2nnc(COc3cccc(C)c3)n2C)c1	1.13	103.2	1.7	-1.8	-1.49
CCCCN(CC)CCNC(=O)C1c2cc(OC)c(OC)cc2C(=O)N2CCc3ccccc3C12 (centres undefined)	0.608	112.4	2*	-1.13	0.56
CCN(CC)Cc1nc2c(c(=O)[nH]1)C1(CCCC1)Cc1ccccc1-2	/	/	1.5	-6.72*	/
Cc1ccc(C(=O)N2CCN3C(=O)c4ccccc4C23c2ccc(Cl)cc2)cc1 (centres undefined)	/	/	1.6	-4.96*	/
COC(=O)C1CCN(C(=O)C(C)Oc2ccc(Cl)cc2Cl)CC1 (centres undefined)	1.25*	180.0	1.6	-0.826	-0.15
O=c1nc(N2CCCCC2)nc(Nc2ccccc2)[nH]1	/	/	2.3*	0.432	/
CCN(CC)C(=O)CSc1nnc(-c2ccccc2)n1N	2.37*	70.8	1	0.494	1.18
Cc1ccc(-n2c(C)cc(C(=O)OCC(=O)N(C)C3CCS(=O)(=O)C3)c2C)cc1 (centres undefined)	0.0995	/	1.4	-0.178	0.107
CCN(CC)CCN1C(=O)C(=O)/C(=C(/O)c2ccc(OC)cc2)C1c1ccco1 (centres undefined)	0.255	64.0	1.2	/	-0.672
COc1ccc(Oc2c(Cl)cnn(-c3ccc(C)cc3)c2=O)cc1	/	/	0.8	1.01	/
Oc1ccc(Br)cc1CNn1cnnc1	-0.106	90.4	1	-3.81*	-0.525
CC[C@@H]1CN(C)[C@H]2Cc3c([nH]c4ccccc34)C(=O)C[C@@H]1[C@@H]2C(=O)OC	/	/	/	-1.04	/
COCCn1c(SCC(=O)Nc2sccc2C(N)=O)nc2cc(Cl)ccc2c1=O	/	/	1	/	/
SMILES	M1 antagonist	Her2 expr inh	PLAP act	Cav32 inh	M1 agonist
COc1ccc(N2CCN(C(=O)CC(NC(N)=O)c3cccc(Oc4ccccc4)c3)CC2)cc1 (centres undefined)	-0.902	115.0	1.7	-5.52*	-0.709
CCCCn1nnc(NC(=O)c2ccc(-c3cccc(Cl)c3)o2)n1	/	/	0.9	-4.89*	/
O=C(Cn1ncc2c1-c1ccccc1OC2)Nc1nc2ccccc2s1	-0.09	81.2	1.2	-9.42*	0.0883
CC(C)NC(=O)C1CCN(C(=O)c2cc3sccc3n2Cc2ccc(F)cc2)CC1	-0.682	57.2	1.1	-0.446	-0.36
Cc1cc(C)c(S(C)(=O)=O)c(Oc2cccc(Cl)c2)n1	/	/	0.8	/	/
O=C(Nc1ccc2c(c1)OCO2)c1cnn2c(C(F)(F)F)cc(-c3ccco3)nc12	0.0248	124.2	1.3	0.463	1.89
O=C(NCc1ccco1)c1ccc2c(c1)C(=O)N(Cc1ccccc1)C2=O	0.888	126.3	1	-4.74*	0.153
CN1/C(=C\C=Nc2ccccc2)C(C)(C)c2ccccc21	/	/	0.9	-0.828	/
COC(=O)C1Cc2c([nH]c3ccccc23)CN1 (centres undefined)	0.433	-19.1*	1	1.14	-0.0336
CC1CCCC(C)N1C(=O)Nc1cccc(Cl)c1 (centres undefined)	-0.368	66.5	0.9	0.168	-0.501
CCCn1c(SCC(=O)Nc2ccccc2N2CCCCC2)nc2c1c(=O)n(C)c(=O)n2C	-0.755	43.1	1.7	-4.41*	0.981
CCN(CC)c1ccc(NC(=O)CN2CCN(CC(=O)Nc3ccccc3F)CC2)cc1	-0.197	102.3	1.4	0.546	-0.674
COC(=O)[C@@]1(Cc2ccc(F)cc2)[C@H]2c3cc(C(=O)N(C)C)n(Cc4c(CO)[nH]cc(C)c4=O)c3C[C@H]2CN1C(=O)c1ccccc1	/	/	/	-0.148	/
O=C(Cc1ccc(F)cc1)Nc1c2c(nn1-c1cccc(Cl)c1)CS(=O)C2 (centres undefined)	0.387	115.5	1.5	0.71	-0.0158

Screening data deposited in PubChem by several laboratories.
